Consider 40 compounds from ChEMBL document CHEMBL3433997, “St. Jude Leishmania screening dataset” (2016).

One assay deals with Solute carrier family 2, facilitated glucose transporter member 1 (Homo sapiens) (UniProt P11166). In words: ST_JUDE_LEISH: Cytotoxicity at 2uM final concentration against transgenic Leishmania Mexicana promastigotes LmGLUT1 that are glucose transport deficient and complemented with the human glucose transporter GLUT1. Activity is measured by DNA content using SYBR green in vitro. Format: functional.
Sequence of Solute carrier family 2, facilitated glucose transporter member 1 (Homo sapiens) (P11166 whole entry): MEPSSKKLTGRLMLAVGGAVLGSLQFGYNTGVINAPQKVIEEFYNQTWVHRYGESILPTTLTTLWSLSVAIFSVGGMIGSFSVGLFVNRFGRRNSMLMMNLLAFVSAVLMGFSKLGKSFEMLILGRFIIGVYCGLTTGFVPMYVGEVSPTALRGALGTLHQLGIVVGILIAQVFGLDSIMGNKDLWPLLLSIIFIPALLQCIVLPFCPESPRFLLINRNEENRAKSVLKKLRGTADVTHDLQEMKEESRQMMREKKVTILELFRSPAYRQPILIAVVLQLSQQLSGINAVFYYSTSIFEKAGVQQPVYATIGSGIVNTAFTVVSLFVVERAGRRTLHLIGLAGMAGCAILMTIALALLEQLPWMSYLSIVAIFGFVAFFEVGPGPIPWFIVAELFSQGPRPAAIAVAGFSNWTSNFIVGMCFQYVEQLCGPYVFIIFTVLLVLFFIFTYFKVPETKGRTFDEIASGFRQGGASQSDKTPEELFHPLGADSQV
Consider `COc1ccc(C=NNc2nc3ccccc3[nH]2)cc1O`, for which the inhibition was -3.31%.
As to `COC(=O)c1ccc2nc(-c3ccc(C(=O)NCc4ccc(Cl)c(Cl)c4)cc3)[nH]c2c1`, the inhibition was determined as 3.81%.
As to `O=C(CCCCCNC(=O)c1ccc(O)c(-c2ccc(Cl)c(Cl)c2)c1)NC1CCCc2ccccc21` (stereo not given), the inhibition was determined as 2.15%.
For `CC(=O)Nc1cccc(C(=O)Nc2ccc(-c3ccc(-c4nc5cccc(C)c5[nH]4)s3)cc2)c1`, the inhibition is -0.38%.
Same read-out and setting: for `O=C(Nc1cccc(-c2cccc(-c3nc4ccccc4[nH]3)c2)c1)c1csnn1` the value was 5.15%.
The same measure, in the same setting: for `O=c1cc(NCCCNCc2cccc(Oc3ccccc3)c2)[nH]c2ccccc12` the value was 4.28%; for `CCCCc1ccc(NC(=O)Nc2ccc3c(c2)CCNCC3)cc1`, 0.82%; for `CC(C)OCCCNC(=O)c1nc(-c2cccc(C(F)(F)F)c2)sc1C(C)C`, 3.62%.
Regarding `CCc1cc2c3c(N)nc(N)nc3ccc2n1C(C)(C)C`, the inhibition turned out to be 96%.
On the same count and under the same terms, for `O=C(/C=C/c1ccc(Cl)c(Cl)c1)NCCCCCN1CCC(CCNC(=O)Cc2ccc(Cl)cc2)CC1` the value was 1.7%.
On the same count and under the same terms, for `COc1ccc(-c2cccc(NC(=O)c3ccc(Cl)cc3)c2)cc1CN1CCC(O)CC1` the value was 5.4%; for `O=C(c1cccc(-c2noc(C(F)(F)F)n2)c1)N1CCN(C(=O)c2ccc3cc[nH]c3c2)CC1`, -0.84%; for `COc1ccc(CNc2ccnc3cc(OC)ccc23)cc1`, -1.06%.
Same read-out and setting: for `Cc1cc(Nc2nc(Nc3cccc(Cl)c3)nc3ccccc23)n[nH]1` the value was 10.5%; for `NCc1cccc(-c2cccc(CNC3CCN(Cc4ccccc4)CC3)c2)c1`, 6.06%; for `COc1ccc(OC)c(-c2ccc(=O)n(CC(=O)Nc3cccc4ccccc34)n2)c1`, 12.4%.
On to `COC(=O)c1cccc(CNCc2cccc(-c3ccc(-c4nc5ccccc5[nH]4)cc3)c2)c1`, for which the inhibition worked out at 5.57%.
Still for that read-out and setting: for `COc1ccc2c(NN=Cc3ccccc3F)ccnc2c1` the value was 3.28%; for `Cc1cccc2nc(-c3cccc(-c4cccc(NC(=O)c5ccoc5)c4)c3)[nH]c12`, 5.99%; for `CS(=O)(=O)NCCCNCc1cccc(-c2ccc(-c3nc4cc(C(F)(F)F)ccc4[nH]3)cc2)c1`, 7.6%.
Still for that read-out and setting: for `Cc1ccc2nc(C)cc(Nc3ccccc3O)c2c1` the value was -0.76%; for `Cn1nc(C(=O)N2CCC(c3[nH]ncc3Cc3ccccc3)CC2)c2ccccc2c1=O`, 0.16%; for `COc1ccc(NC(=O)Nc2ccc(-c3cccc(-c4nc5cccc(C)c5[nH]4)c3)cc2)cc1`, -1.37%.
As for `CCCc1cc(Cc2cnc(N)nc2N)ccc1OCCCCCC(=O)O`, the inhibition worked out at 1.42%.
On the same count and under the same terms, for `CS(=O)(=O)NCCCNCc1cccc(-c2cccc(-c3nc4cc(F)ccc4[nH]3)c2)c1` the value was 1.53%; for `COc1ccc(C2CC(c3ccccc3)=NN2C(=O)c2ccc(Br)o2)cc1` (stereo not given), -0.17%.
The same measure, in the same setting: for `O=C(NCC(CCCN1CCC(c2c[nH]c3ccccc23)CC1)c1ccccc1)Nc1ccc(Cl)c(Cl)c1` (stereo not given) the value was 4.09%; for `Cc1cc(OCCCN2CCCCC2)ccc1NC(=O)COc1ccc(Cl)cc1C(=O)c1cc(C#N)cc(C(F)(F)F)c1`, 4.63%.
The same measure, in the same setting: for `Cc1[nH]c(C)c(-c2ccc(Oc3ccc(O)cc3)cc2)c(=O)c1Cl` the value was 3.19%; for `CN(C(=O)C(C)(C)Oc1ccc(Cl)cc1)C1CCN(CCCCCNC(=O)/C=C/c2ccc(Cl)c(Cl)c2)CC1`, 1.85%.
With `CC(C)CNCc1cccc(-c2cccc(CNc3ccc4ncccc4c3)c2)c1`, the inhibition was 2.92%.
Consider `CCS(=O)(=O)c1ccc(/C(=N/OC)c2ccc[nH]2)cc1`, for which the inhibition worked out at 0.36%.
Still for that read-out and setting: for `CC(C)c1cc(Oc2c(I)cc(CCNCc3ccccc3)cc2I)ccc1O` the value was 0.46%.
The same measure, in the same setting: for `CC(C)c1ccc(C(NC(=O)C2CCCCC2)c2ccc3cccnc3c2O)cc1` (stereo not given) the value was -0.43%; for `O=C(Nc1cccc(-c2ccc(-c3nc4cc(C(F)(F)F)ccc4[nH]3)cc2)c1)Nc1ccc(Cl)c(Cl)c1`, 3.88%; for `CCCNCc1ccc(-c2ccc(CN(C(=O)c3nn(-c4ccccc4)nc3C)C(C)CN(C)C)cc2)nc1` (stereo not given), 1.37%.
The same measure, in the same setting: for `O=C1COc2ccccc2N1C/C=C(\CN1CCC(c2ccccc2)CC1)c1cc(Cl)cc(Cl)c1` the value was 1.77%; for `Cc1nc(N)nc(N)c1CCCOc1ccc(Br)cc1`, 6.19%; for `CCNc1cc(C(=O)N[C@@H](Cc2ccccc2)[C@H](O)CNCCC(C)(C)C)c(F)c(N2CCCCS2(=O)=O)c1`, 6.09%.
On to `COc1ccc(CCNCCCCCCNCCc2ccc(OC)c(OC)c2Cl)c(Cl)c1OC`, for which the inhibition stood at 0.05%.

The target of another assay is Hexose transporter 1 (Plasmodium falciparum) (UniProt O97467). In words: ST_JUDE_LEISH: Cytotoxicity at 2uM final concentration against transgenic Leishmania Mexicana promastigotes LmPfHT that are glucose transport deficient and complemented with the Plasmodium falciparum hexose transporter. Activity is measured by DNA content using SYBR green in vitro. Format: functional.
As to `COc1ccc(C=NNc2nc3ccccc3[nH]2)cc1O`, the inhibition was -1.02%.
Still for that read-out and setting: for `COC(=O)c1ccc2nc(-c3ccc(C(=O)NCc4ccc(Cl)c(Cl)c4)cc3)[nH]c2c1` the value was 3.6%; for `O=C(CCCCCNC(=O)c1ccc(O)c(-c2ccc(Cl)c(Cl)c2)c1)NC1CCCc2ccccc21` (stereo not given), 2.14%; for `CC(=O)Nc1cccc(C(=O)Nc2ccc(-c3ccc(-c4nc5cccc(C)c5[nH]4)s3)cc2)c1`, 1.16%.
For the compound `O=C(Nc1cccc(-c2cccc(-c3nc4ccccc4[nH]3)c2)c1)c1csnn1`, the inhibition is 5.92%.
`O=c1cc(NCCCNCc2cccc(Oc3ccccc3)c2)[nH]c2ccccc12`: the inhibition came out at 2.68%.
On the same count and under the same terms, for `CCCCc1ccc(NC(=O)Nc2ccc3c(c2)CCNCC3)cc1` the value was 2.05%.
Same read-out and setting: for `CC(C)OCCCNC(=O)c1nc(-c2cccc(C(F)(F)F)c2)sc1C(C)C` the value was 4.03%; for `CCc1cc2c3c(N)nc(N)nc3ccc2n1C(C)(C)C`, 94.4%; for `O=C(/C=C/c1ccc(Cl)c(Cl)c1)NCCCCCN1CCC(CCNC(=O)Cc2ccc(Cl)cc2)CC1`, 0.82%.
On the same count and under the same terms, for `COc1ccc(-c2cccc(NC(=O)c3ccc(Cl)cc3)c2)cc1CN1CCC(O)CC1` the value was 0.09%; for `O=C(c1cccc(-c2noc(C(F)(F)F)n2)c1)N1CCN(C(=O)c2ccc3cc[nH]c3c2)CC1`, -0.23%; for `COc1ccc(CNc2ccnc3cc(OC)ccc23)cc1`, 12.2%.
For `Cc1cc(Nc2nc(Nc3cccc(Cl)c3)nc3ccccc23)n[nH]1`, the inhibition worked out at 17.2%.
Still for that read-out and setting: for `NCc1cccc(-c2cccc(CNC3CCN(Cc4ccccc4)CC3)c2)c1` the value was 5.41%; for `COc1ccc(OC)c(-c2ccc(=O)n(CC(=O)Nc3cccc4ccccc34)n2)c1`, 11.6%.
As to `COC(=O)c1cccc(CNCc2cccc(-c3ccc(-c4nc5ccccc5[nH]4)cc3)c2)c1`, the inhibition came to 5.76%.
On the same count and under the same terms, for `COc1ccc2c(NN=Cc3ccccc3F)ccnc2c1` the value was 2.8%.
Same read-out and setting: for `Cc1cccc2nc(-c3cccc(-c4cccc(NC(=O)c5ccoc5)c4)c3)[nH]c12` the value was 5.37%; for `CS(=O)(=O)NCCCNCc1cccc(-c2ccc(-c3nc4cc(C(F)(F)F)ccc4[nH]3)cc2)c1`, 3.88%; for `Cc1ccc2nc(C)cc(Nc3ccccc3O)c2c1`, -1.41%.
Regarding `Cn1nc(C(=O)N2CCC(c3[nH]ncc3Cc3ccccc3)CC2)c2ccccc2c1=O`, the inhibition turned out to be 2.06%.
Still for that read-out and setting: for `COc1ccc(NC(=O)Nc2ccc(-c3cccc(-c4nc5cccc(C)c5[nH]4)c3)cc2)cc1` the value was -1.2%; for `CCCc1cc(Cc2cnc(N)nc2N)ccc1OCCCCCC(=O)O`, 2.24%; for `CS(=O)(=O)NCCCNCc1cccc(-c2cccc(-c3nc4cc(F)ccc4[nH]3)c2)c1`, 1.37%.
Same read-out and setting: for `COc1ccc(C2CC(c3ccccc3)=NN2C(=O)c2ccc(Br)o2)cc1` (stereo not given) the value was 0.43%.
Same read-out and setting: for `O=C(NCC(CCCN1CCC(c2c[nH]c3ccccc23)CC1)c1ccccc1)Nc1ccc(Cl)c(Cl)c1` (stereo not given) the value was 2.82%.
Consider `Cc1cc(OCCCN2CCCCC2)ccc1NC(=O)COc1ccc(Cl)cc1C(=O)c1cc(C#N)cc(C(F)(F)F)c1`, for which the inhibition stood at 3.53%.
Still for that read-out and setting: for `Cc1[nH]c(C)c(-c2ccc(Oc3ccc(O)cc3)cc2)c(=O)c1Cl` the value was 1.48%; for `CN(C(=O)C(C)(C)Oc1ccc(Cl)cc1)C1CCN(CCCCCNC(=O)/C=C/c2ccc(Cl)c(Cl)c2)CC1`, 2.76%; for `CC(C)CNCc1cccc(-c2cccc(CNc3ccc4ncccc4c3)c2)c1`, 1.32%.
As for `CCS(=O)(=O)c1ccc(/C(=N/OC)c2ccc[nH]2)cc1`, the inhibition was 0.06%.
Take `CC(C)c1cc(Oc2c(I)cc(CCNCc3ccccc3)cc2I)ccc1O`: the inhibition is 1.39%.
The same measure, in the same setting: for `CC(C)c1ccc(C(NC(=O)C2CCCCC2)c2ccc3cccnc3c2O)cc1` (stereo not given) the value was -0.57%; for `O=C(Nc1cccc(-c2ccc(-c3nc4cc(C(F)(F)F)ccc4[nH]3)cc2)c1)Nc1ccc(Cl)c(Cl)c1`, 2.8%.
Same read-out and setting: for `CCCNCc1ccc(-c2ccc(CN(C(=O)c3nn(-c4ccccc4)nc3C)C(C)CN(C)C)cc2)nc1` (stereo not given) the value was 0.07%.
Still for that read-out and setting: for `O=C1COc2ccccc2N1C/C=C(\CN1CCC(c2ccccc2)CC1)c1cc(Cl)cc(Cl)c1` the value was 1.99%; for `Cc1nc(N)nc(N)c1CCCOc1ccc(Br)cc1`, 4.15%; for `CCNc1cc(C(=O)N[C@@H](Cc2ccccc2)[C@H](O)CNCCC(C)(C)C)c(F)c(N2CCCCS2(=O)=O)c1`, -0.44%.
Turning to `COc1ccc(CCNCCCCCCNCCc2ccc(OC)c(OC)c2Cl)c(Cl)c1OC`, the inhibition was -0.34%.

As usually defined, the inhibition is the drop in the measured response relative to a control, in per cent.
